Assay outcomes deposited in PubChem by National Center for Advancing Translational Sciences (NCATS).
Shown are actives, neighbours in structure and some others; about 8.8% of the full set was active somewhere.
KB-V1 cytotox: qHTS assay for MDR1-selective chemotherapeutics: Primary screen using the drug-selected MDR subline cells KB-V1. KB-V1 MDR cells viability, CellTiter-Glo, 72 h. Potency, µM (titrated, usually from 46.1 µM), most hits filed as cytotoxic. hit rate 3.4% among 400,000; note: potency is the fitted concentration of half-maximal effect; nearly all actives have a fitted effect of over 60% in size
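KB-V1 cells (P-gp-expressing MDR subline of KB-3-1) in phenol-red-free DMEM with 10% FBS were exposed to library compounds over a concentration series for 72 h at 37 degrees C. Viability read by CellTiter-Glo luminescence; concentration-effect curves fitted after normalization.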
HT1080 IDH1KD tx: qHTS for induction of synthetic lethality in tumor cells producing 2HG: qHTS for the HT-1080-IDH1KD cell line; HT-1080 IDH1 knockdown viability, ATP luminescence, 48 h; hit rate 2% among 360,000; Potency, µM (titrated, usually from 46.1 µM), for inactives: at the highest dose activity, negative = toxicity, hits mostly cytotoxic;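 note: potency is the fitted concentration of half-maximal effect; 0% = DMSO wells and -100% = cell-free medium wells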
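Luminescent ATP read-out (CellTiter-Glo, 10 min at room temperature) after 48 h compound exposure at 37 °C gave viability of IDH1-knockdown HT-1080 cells. Activity was normalised to DMSO and cell-free wells, then fitted as concentration-response curves.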
KB-3-1 tox: qHTS assay for MDR1-selective chemotherapeutics: Primary screen using the parental adenocarcinoma cell KB-3-1 | Potency, µM (titrated, usually from 46.1 µM), usual class: cytotoxic | KB-3-1 viability, CellTiter-Glo ATP luminescence, 72 h | hit rate 1.4% among 400,000 | AID 1347075, 2019; note: potency is the fitted concentration of half-maximal effect; nearly all actives have a fitted effect of over 60% in size
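Luminescent ATP read-out (CellTiter-Glo) measures survival of drug-naive KB-3-1 cells after 72 h compound exposure at 37 °C. Titration series was screened from lowest to highest concentration, with DMSO vehicle plates as background controls.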
IL1B secr inh: qHTS for Inhibitors of Inflammasome Signaling: IL-1-beta AlphaLISA Primary Screen. AID 743279, 2014. THP-1 LPS/ATP IL-1B secretion, AlphaLISA, 16 h; active compounds read low. activity change, % at 57.5 µM. hit rate 4.7% among 360,000; in the data active = activity change below about -50%; inconclusive = mostly about -30% to -49%
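Secreted IL-1B measured by AlphaLISA bead assay after 16 h compound exposure of THP-1 cells; compounds (final up to 57.5 uM) added 1 h before LPS (250 ng/mL) and ATP (1.25 mM) stimulation; lower signal means less secretion.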
HT1080NT lethal: qHTS for induction of synthetic lethality in tumor cells producing 2HG: qHTS for the HT-1080-NT fibrosarcoma cell line. Potency, µM (series often up to 46.1 µM), inactives show at the top dose activity, negative = less viability, usual class: cytotoxic. HT-1080-NT fibrosarcoma viability, CellTiter-Glo ATP luminescence, 48 h. AID 686970, 2013. hit rate 1.6% among 360,000;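 note: NT is the 2HG producing partner of a matched IDH1 knockdown line; potency is the fitted concentration of half-maximal effect; 0% = DMSO-treated cells and -100% = media-only wells without cells; nearly all actives have a fitted effect of over 55% in size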
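HT-1080-NT fibrosarcoma cells (2HG-overproducing), 750 cells/well in RPMI with 5% FBS, dosed after 2 h and incubated 48 h at 37C. CellTiter-Glo luminescence normalized to DMSO and no-cell wells; concentration-response curves fitted and classed.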
* marks the source's active call; other numbers are inactive results; i = inactive; u = inconclusive; x = no result given; ! = not confirmed by another sample. Unless noted, calls come from the whole dose curve; as a rule, active = well fitted curve in the direction sought with a large enough effect; inconclusive = small, poorly fitted or top-dose-only effect, or another doubt; inactive = no such curve, though single readings can be large; an effect the other way counts as inactive or inconclusive. Unless noted, % is set by controls: 0 for no effect and ±100 for the full control effect.

SMILES | KB-V1 cytotox | HT1080 IDH1KD tx | KB-3-1 tox | IL1B secr inh | HT1080NT lethal
CC(C)(C)C(=O)O[C@H]1CC[C@@]2(C)C(=CC(=O)C3C2CC[C@]2(C)C(=O)[C@@H](F)CC32)C1 (stereo partly drawn) | u | -2% | u | -77* | 0%
CC1=[N+]([O-])C2(N)CCc3nonc3C2(O)C1 (stereo not drawn) | i | 18% | i | 3 | 17%
CC1(C)NC(=S)C(C)(C)N1N=O | u | 1% | i | 0 | 1%
CC1(C)C(C(=O)N2CCN(c3ccc(Cl)cc3)CC2)C1(C)C | i | -9% | i | -3 | -2%
COc1ccccc1CN1CCCC(C(=O)c2ccccc2OC)C1 (stereo not drawn) | i | -14% | i | -11 | -15%
CCOC(=O)[C@]12Cc3cc4c(cc3[C@H]1N(Cc1ccccc1)C(=O)c1ccccc12)OCO4 | u | -14% | u | -22 | -5%
O=[N+]([O-])c1ccc(Cl)c([N+](=O)[O-])c1 | 16µM* | 18µM* | u | -110* | 5.2µM*
Cc1ccc(NC(=O)c2cc(-c3cc(Cl)ccc3C)n[nH]2)cc1NS(C)(=O)=O | i | u | i | -14 | u
O=C1C(=O)c2cccc3cccc1c23 | u | 6% | 16µM* | 5 | 0%
CCOc1cc2c(cc1OCC)-n1cccc1C(c1c(O)cccc1OC)NC2 (stereo not drawn) | u | 21µM* | u | -68* | 21µM*
CN1CCN(C(=O)O[C@H]2c3nccnc3C(=O)N2c2ccc(Cl)cn2)CC1 | i | 4% | i | -10 | -1%
O=C1NC(=O)C(CCc2ccncc2)(Cc2cccc(Cl)c2Cl)C(=O)N1c1ccc(Br)cc1 (stereo not drawn) | 8.2µM* | 8.2µM* | 5.2µM* | 26 | 16µM*
CCC(C)N1C(=O)/C(=C\c2cnc(N(C)C)nc2)C(=O)NC1=S (stereo not drawn) | i | -25% | i | -52* | u
Cn1c(=O)oc2cc(S(=O)(=O)NCCC(=O)NCCc3ccc(Cl)cc3)ccc21 | i | -18% | 16µM* | 30 | u
Cc1ccc(Cn2cccc(C(=O)Nc3ccc4c(c3)OCO4)c2=O)cc1 | u | x | i | x | x
CNc1ccc2oc(C[C@H]3O[C@@]4(CC[C@H]3C)O[C@H]([C@H](C)C(=O)c3ccc[nH]3)[C@H](C)C[C@H]4C)nc2c1C(=O)O | 3.7µM* | 2.1µM* | 4.1µM* | 39 | 1.5µM*
COC(=O)C1=C(c2cc3ccccc3o2)C[C@@H]2CC[C@H]1N2C(=O)N1CCOCC1 | 23µM* | u | 5.8µM* | 45 | 23µM*
Cc1cc(NC(=O)CCl)no1 | u | u | u | -100* | u
COC(=O)C1=C(C(=O)OC)SC2(S1)C(C(=O)OC)=C(C(=O)OC)Sc1c2ssc1=O | u | 1.2µM* | u | -95* | 5.2µM*
N#Cc1ccccc1Cn1cc(C(=O)c2cccs2)c2ccccc21 | u | -7% | i | 47 | -13%
CCOC(=O)C1(c2ccccc2)CCN(CCC(=O)Nc2ccc(OC)cc2)CC1 | i | -9% | i | -15 | -12%
O=c1[nH]c2ccccc2n1C1CCN(CCCC(c2ccc(F)cc2)c2ccc(F)cc2)CC1 | 12µM* | 18µM* | u | -80* | 16µM*
O=C(Nc1ccc2c(c1)OCCO2)c1cccn(Cc2cccc(F)c2)c1=O | i | x | i | x | x
COC(=O)C1=C(c2ccc(-c3ccccc3)c(F)c2)C[C@@H]2CC[C@H]1N2C(=O)N1CCCCC1 | u | 21µM* | i | -12 | u
O=[N+]([O-])c1ccc(Cl)cc1 | i | 14% | i | 12 | u
